Screening data deposited in PubChem BioAssay by several laboratories.
CYP2C9 activ: increases human cytochrome P450 2C9 activity; P11712; recombinant CYP2C9, luciferin-H conversion, luminescence; stronger effect = higher value; factor 1 = untreated enzyme, 0 = blocked; activation factor at 5 µM; 1.4% of 96,000 active; AID 1024;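 active = activation factor of 2 or more for CYP2C9 at a 5 µM dose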;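 also: 0 = sulfaphenazole-blocked wells and 1 = vehicle-only wells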
CYP2C19 inhib: blocks human cytochrome P450 2C19; P33261; CYP2C19 Supersomes, luciferin-H EGE luminescence, 30 min; inhibition, % at 5 µM; 21% of 96,000 active; AID 778;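 active = CYP2C19 inhibition above a set limit at 5 µM in the primary screen, cut at about 50% in these data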;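 also: plate controls were negative control wells for no effect and 2.5 mM tranylcypromine positive control for full effect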
CYP2C19 act: cytochrome P450 2C19 (human) activation; P33261; recombinant CYP2C19, luciferin-H EGE luminescence; stronger effect = higher value; 0 = fully inhibited enzyme, 1 = untreated enzyme; AID 1025; 96,000 tested, under 10 active; activation factor at 5 µM;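 active = activation factor of at least 2 at 5 µM in the primary screen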;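 also: 0 = wells with 2.5 mM tranylcypromine and 1 = vehicle-only wells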
Cav32 inh: inhibitors of human Cav3.2 T-type calcium channel; O95180; Cav3.2-expressing cells, Fluo-4 calcium fluorescence FDSS; stronger effect = lower value; B-score at 10 µM; 4% of 100,000 active;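 active = single-dose well whose peak fluorescence ratio is a statistical outlier from its plate by either plate-standardised score or position-corrected B-score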
CYP2C9 inhib: inhibitors of human CYP2C9 | P11712 | CYP2C9 Supersomes, luciferin-H conversion, luminescence | inhibition, % at 5 µM | 20% of 96,000 active;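 active = blocking of liver enzyme CYP2C9 beyond about 50% at 5 µM, limit read from the data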
Numbers without * were called inactive; · = no result shown. Compounds with a hit are over-represented: about 27% of the library has one in this group of screens.

SMILES	CYP2C9 activ	CYP2C19 inhib	CYP2C19 act	Cav32 inh	CYP2C9 inhib
O=C(CCSc1ccc(Cl)cc1)NC12CC3CC(CC(C3)C1)C2	0.6	35.3	0.6	-3.21	36.8
O=S(=O)(NCc1cccnc1)c1ccc(Cl)c(Cl)c1Cl	1.2	87.8*	0.1	0.27	-20.6
Cc1nc2ccc(S(=O)(=O)NC(C(=O)N3CCC(C)CC3)C(C)C)cc2s1 (stereo not given)	0.7	13.0	0.9	0.373	28.6
Cc1ccc(C)c(OCCOCCN2CC(C)OC(C)C2)c1C (stereo not given)	1	34.0	0.7	-0.633	0.1
O=C(CNc1ccccc1)Nc1ccc(F)cc1	0.8	55.5*	0.4	-0.694	23.6
C=CCn1c(SCc2c(C)noc2C)nnc1C1COc2ccccc2O1 (stereo not given)	0.4	33.2	0.7	-4.87*	61.3*
Cc1nc2nc(-c3cccs3)cn2nc1C	0.9	61.9*	0.4	·	8.2
COC(C)(C)[C@H](O)COc1c2ccoc2cc2oc(=O)ccc12	·	·	·	0.776	·
O=C(Nc1nc(-c2ccccc2)cs1)C1CCCN(S(=O)(=O)c2ccccc2)C1 (stereo not given)	0.3	44.8	0.6	-3.38	69.2*
CC1(C(=O)NC2CCCCC2)CCC(=O)N1Cc1cccs1 (stereo not given)	1.5	17.6	0.8	0.372	-45.8
Cc1noc(C)c1COC(=O)CCOc1ccccc1	1.1	48.5	0.5	0.412	-6.8
Cc1ccc(C)c(S(=O)(=O)N2C(=S)NC(=O)C2C(C)C)c1 (stereo not given)	0	55.5*	0.4	0.978	95.4*
Cc1cc(N2CCCC(C(=O)Nc3ccc4c(c3)CCC4)C2)n2ncnc2n1 (stereo not given)	0.8	5.5	0.9	0.937	24.3
CCCCCn1c(N2CCC(C(N)=O)CC2)nc2c1c(=O)[nH]c(=O)n2C	0.7	-8.5	1.1	0.0709	32.3
CC(=O)CCc1ccc(OCCCCn2cncn2)cc1	0.8	46.6	0.5	0.628	24.4
CS(=O)(=O)N(CC(=O)O)c1ccc(Oc2ccccc2)cc1	0.9	7.8	0.9	-0.372	14.9
COc1ccccc1OCc1nc(C#N)c(NCc2ccco2)o1	0.2	73.7*	0.3	-0.94	80.2*
CCC(C(=O)OCC(=O)Nc1c(C)n(C)n(-c2ccccc2)c1=O)c1ccccc1 (stereo not given)	1	4.3	1	0.533	0.9
CC(/C=N/n1c(C2CCCCC2)n[nH]c1=S)=C\c1ccccc1	0.4	38.5	0.6	-0.592	61.2*
CC1(C)CC(NC(=O)C23CCC(C)(C(=O)C2)C3(C)C)CC(C)(C)N1 (stereo not given)	0.4	-1.1	1	-0.896	60.1*
COCCN(Cc1cc2cc(C)cc(C)c2nc1Cl)C(=O)Nc1ccccc1	0.3	39.1	0.6	-1.24	67.2*
CC(Oc1ccc(-c2nccc(-c3ccccn3)n2)cc1)C(=O)NN (stereo not given)	0.7	22.5	0.8	·	27.3
C=C(C)C1CC=C(C)/C(=N/NC(=O)CNc2ccc(OCC)cc2)C1 (stereo not given)	0.9	2.9	1	-1.28	5.3
COc1cc2c(cc1OC)CN(C(=O)c1cc(S(=O)(=O)N3CCOCC3)ccc1Cl)CC2	0.8	6.8	0.9	1.96	15.0
O=C(Nc1cccc2ccccc12)c1ccc(Cn2cc(Cl)cn2)cc1	2.6*	14.6	0.9	-3.87*	-156.4
SMILES	CYP2C9 activ	CYP2C19 inhib	CYP2C19 act	Cav32 inh	CYP2C9 inhib
CCN(CC)c1ccc2cc(C(=O)Nc3ccccn3)c(=O)oc2c1	0.4	45.3	0.5	-3.42	56.7*
O=C(CCS(=O)(=O)c1cccc2nonc12)N1CCN(c2ccc(F)cc2)CC1	2*	49.4	0.5	1.59	-103.4
CN(C)Cc1nc2ccccc2c(=O)n1Cc1nc(-c2cc3ccccc3o2)cs1	0.3	17.8	0.8	-0.912	70.4*
CCCOC(=O)C1C2C=C[C@]3(CN(CCc4ccccc4)C(=O)[C@H]13)O2 (stereo not given in full)	1.1	8.6	0.9	-0.135	-8.7
C=CCCCCCCCCc1nc(=S)[nH][nH]1	0.5	45.6	0.5	-5.19*	50.4*
CC(NC(=O)c1cc(-c2ccc3c(c2)OCO3)nc2ccccc12)C(C)(C)C (stereo not given)	0.4	29.5	0.7	-1.15	55.8*
CCN1C(=O)N(CN2CCOCC2)C2C1N(CN1CCOCC1)C(=O)N2CC (stereo not given)	0.9	0.4	1	-0.0155	13.5
CC(C)C(NS(=O)(=O)c1cccc2nsnc12)C(=O)N1CCn2c1nc1ccccc12 (stereo not given)	0.8	48.2	0.5	0.158	23.3
Cc1ccccc1N(CC(=O)NCc1ccncc1)S(C)(=O)=O	0.1	97.0*	0	-0.802	86.0*
O=C(Cc1c[nH]c2ccccc12)OCC(=O)c1ccccc1	2.2*	23.3	0.8	-1.78	-119.5
c1ccc2c(c1)CCN(c1nc3cc4c(cc3s1)OCCO4)C2	0.9	11.0	0.9	-0.0707	11.1
O=S(=O)(c1ccc(S(=O)(=O)N(Cc2cccs2)CC2CCCO2)cc1)N1CCCCC1 (stereo not given)	0.2	72.9*	0.3	-0.106	83.0*
COC(=O)[C@@H](NC(=O)NCc1ccco1)C(C)C	1.1	5.7	0.9	0.605	-7.6
COc1ccc(CN2CC(C(=O)NCCCN3CCOCC3)CC2=O)cc1 (stereo not given)	1	4.4	1	-0.627	-3.0
Cc1cc(C)c(C#N)c(SCC(O)CS(=O)(=O)Cc2ccccc2)n1 (stereo not given)	0.3	96.7*	0	0.471	72.0*
CCOC(=O)c1cccc(NS(=O)(=O)c2c(C)[nH]c(=O)[nH]c2=O)c1	0.8	8.7	0.9	0.824	19.6
Cn1ccnc1SCC(=O)Nc1ccc2c(c1)COC2=O	·	·	·	-0.234	·
COc1cccc(-c2nnc(SCC(=O)N3CCCc4ccccc43)o2)c1	0.6	95.0*	0.1	·	36.5
CCOC(=O)C1=C(N)OC2=C(C(=O)CC(C)(C)C2)C1c1ccoc1 (stereo not given)	0.3	64.3*	0.4	-0.851	67.4*
COC(=O)C1=C(N)N(c2ccc(F)cc2)C2=C(C(=O)CCC2)C1c1ccc2c(c1)OCO2 (stereo not given)	1.1	-9.0	1.1	·	-5.9
Cc1ccc(NC(=O)CCn2cccc2)cc1	0.6	91.6*	0.1	-2.41	36.7
CC1CC(C)CN(Cc2nc3c(c(=O)n(C)c(=O)n3C)n2CCN2CCOCC2)C1 (stereo not given)	0.8	7.1	0.9	-0.484	18.7
CC(C)Oc1ccc(C(=O)NC2(C(F)(F)F)N=C3SCCN3C2=O)cc1 (stereo not given)	0.9	-16.8	1.2	-0.331	14.1
CCCCNc1nc(-c2ccccc2)cc(C(F)(F)F)c1C(N)=O	·	·	·	-2	·
CCOc1ccc(C2C(C#N)=C(N)N(c3sc4c(c3C#N)CCCC4)C3=C2C(=O)CCC3)cc1 (stereo not given)	1	-1.7	1	0.269	-0.3
Cc1cc(C(F)(F)F)nn1CC(=O)NNC(=S)Nc1cccc(Cl)c1	0.5	20.7	0.8	-2.22	49.2
O=C(CSc1nnc(-c2cccs2)o1)N1CCCc2ccccc21	0.7	76.8*	0.2	-1	32.5
Cc1cc(Cn2ccnc2)c(C)cc1Cn1ccnc1	0	97.1*	0	1.06	95.2*
O=C(NC1(C(=O)NC2CCCCC2)CCCCC1)c1ccc2c(c1)OCO2	·	·	·	0.613	·
